Over roughly 39,000 sequences, “fluorescence intensity (a.u.)” has its median near 4,300; the highest 2% begin near 39,000. This excerpt belongs to a sample that is enriched for the highest values.
These sequences were tested against T1, OsSMF1 (Oryza sativa, UniProt Q6ZLB0 1-436) (assay: protein-binding microarray (RPBM); PBS, 2% BSA, 51.3 ng/ul salmon testes DNA, 50 uM zinc acetate, 200 nM TF, 25 C, 1 h; high values mean tight binding). Settings: protein: recombinant; tags: N-terminal polyhistidine and DsRed monomer fusion (pET32a); chain copies: 2; label: CyDye5-dUTP incorporated in the synthesized complementary strand; 3' TTTTT single-stranded linker to array surface; dsDNA, one strand shown.
T1 sequence: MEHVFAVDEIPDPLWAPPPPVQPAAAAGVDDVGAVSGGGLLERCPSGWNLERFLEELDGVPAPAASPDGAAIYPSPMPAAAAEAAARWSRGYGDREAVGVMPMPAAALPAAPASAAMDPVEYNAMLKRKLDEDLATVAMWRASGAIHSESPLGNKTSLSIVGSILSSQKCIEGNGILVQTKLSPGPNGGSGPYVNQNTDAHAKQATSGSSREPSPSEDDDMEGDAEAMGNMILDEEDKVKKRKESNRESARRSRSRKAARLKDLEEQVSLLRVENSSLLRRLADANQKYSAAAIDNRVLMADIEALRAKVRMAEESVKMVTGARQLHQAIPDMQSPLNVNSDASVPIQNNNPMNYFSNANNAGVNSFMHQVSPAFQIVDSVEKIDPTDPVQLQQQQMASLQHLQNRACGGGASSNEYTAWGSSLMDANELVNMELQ
Summary of the method: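 Binding signal here means per-feature fluorescence intensity in arbitrary units. The values were read on an Axon 4000B scanner after a custom Agilent array, double-stranded by primer extension with Cy5-dUTP, was incubated with 200 nM protein at 25 °C for 1 h in PBS with 2% BSA, salmon testes DNA and 50 µM zinc acetate, then washed. The proteins were transcription factors with an N-terminal polyhistidine tag and DsRed, expressed in E. coli BL21-CodonPlus and purified on Ni–NTA.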
In the case of “TGGTTGTATTAGGTTAATAAGCCACGTCAGTGAAAAGCACCGGAGTCACCTAGTGCAG”, the binding signal is reported as 16100 fluorescence intensity (a.u.).
“AGAAGGGGAGAAAAGGAAACCGATCTCGGTCATGGCCACGCGGAGTCACCTAGTGCAG” was tested, and the binding signal was 50900 fluorescence intensity (a.u.).
With “CCACCGGAAACAGGGAAGAAGAGGGGTCGAGAAAGGGGAGCGGAGTCACCTAGTGCAG” the binding signal was 4020 fluorescence intensity (a.u.).
With “AGCAGGAGAAGGGACCGAGAGAAGAGTCGCAGAGAGAGAGCGGAGTCACCTAGTGCAG” the binding signal was 3660 fluorescence intensity (a.u.).
With “TGAATGCACGTACTGGTGATGAATCTCTGATGGATGGAAGCGGAGTCACCTAGTGCAG” the binding signal was 3210 fluorescence intensity (a.u.).
“AGAGAGGGAAGGGAGGGAGGGAGGGAGGAGGGAGAGATCTCGGAGTCACCTAGTGCAG” was tested, and the binding signal was 6770 fluorescence intensity (a.u.).
With “AGCAGAGTGATCTCTGATGGTCACGGGCCGAGAAGGGAAGCGGAGTCACCTAGTGCAG” the binding signal was 45700 fluorescence intensity (a.u.).
With “GCCGCGCCGTCCTGTGTGTGCGTGGCGCCAATGCATGCTACGGAGTCACCTAGTGCAG” the binding signal was 3590 fluorescence intensity (a.u.).
With “GGTTTTGGAGAGCGGTTTCACTGACGTGGCAGTGTTGACCCGGAGTCACCTAGTGCAG” the binding signal was 22900 fluorescence intensity (a.u.).
In the case of “ACGCCTCATCTCCAGTCCACGGCTCAACGTCCACGCACACCGGAGTCACCTAGTGCAG”, the binding signal is reported as 3490 fluorescence intensity (a.u.).
“TGATTTTGTTTTAATACATGCAATCTTTCGATCCAATGGCCGGAGTCACCTAGTGCAG” was tested, and the binding signal was 24000 fluorescence intensity (a.u.).
With “TCGATCTGCACATGTGCACGCGCATGTGTCGTCGGCTTAGCGGAGTCACCTAGTGCAG” the binding signal was 3230 fluorescence intensity (a.u.).
For “GACTAATCAAACAATTTCCCTCGCTATTAGTCACTGACAGCGGAGTCACCTAGTGCAG”, the binding signal was 3590 fluorescence intensity (a.u.).
With “CCTCTCGTGGCATCGCATCGCATCGTGTCCTCTGCGACTGCGGAGTCACCTAGTGCAG” the binding signal was 3630 fluorescence intensity (a.u.).
“ACACTGTTCACCATGATCCACGTATATATGTGACGAAAATCGGAGTCACCTAGTGCAG” was tested, and the binding signal was 4560 fluorescence intensity (a.u.).
For “CATTGCTTTGTTTGATCTTGTGTGCCAATAATTGATGAAACGGAGTCACCTAGTGCAG”, the binding signal was 55900 fluorescence intensity (a.u.).
In the case of “TTAATACAAATCCGTTGCATCACACGAGTCATATGCTAGTCGGAGTCACCTAGTGCAG”, the binding signal is reported as 5010 fluorescence intensity (a.u.).
For “CCACTGGACCATAACTGGGCCCAGCACACAGAAACAAATCCGGAGTCACCTAGTGCAG”, the binding signal was 44700 fluorescence intensity (a.u.).
With “CCACCTAACACTAATCAACCAGTCAACCACCACATCTTCCCGGAGTCACCTAGTGCAG” the binding signal was 3820 fluorescence intensity (a.u.).
“CCAAGTTCGGCTGGTCGCCACGCCACCCATCTCCATCTTCCGGAGTCACCTAGTGCAG” was tested, and the binding signal was 4140 fluorescence intensity (a.u.).
For “GGCGGCGGGTGGAGGGACGCCCGCTGAATCCGCCACCGGTCGGAGTCACCTAGTGCAG”, the binding signal was 3170 fluorescence intensity (a.u.).
For “CACACCTGACACAACACTTACACATCATACCAGAAGAAAACGGAGTCACCTAGTGCAG”, the binding signal was 3210 fluorescence intensity (a.u.).
For “TGCAGGGGCGCAGCACGGGAGGGTGCTTGACGCATACAAGCGGAGTCACCTAGTGCAG”, the binding signal was 4030 fluorescence intensity (a.u.).
“GACGTGGTAAGTTAACTTGGTTAAAATGTGCTGACGTGGTCGGAGTCACCTAGTGCAG” was tested, and the binding signal was 24700 fluorescence intensity (a.u.).
In the case of “ATTTAATAGTCCGGGAGGCATGCTTACGGACAAGGACGAACGGAGTCACCTAGTGCAG”, the binding signal is reported as 47100 fluorescence intensity (a.u.).
“CAAATAGAACATAGCCATACGAAATGACTCACTAACCTCTCGGAGTCACCTAGTGCAG” was tested, and the binding signal was 4910 fluorescence intensity (a.u.).
For “CTGCACATAATAACGTGGATGAATCTTAAACGTCCATTTACGGAGTCACCTAGTGCAG”, the binding signal was 47100 fluorescence intensity (a.u.).
For “TGGGGCCGTGAGGCCACGTGCCCGGCATGCCACGGTGGAGCGGAGTCACCTAGTGCAG”, the binding signal was 10000 fluorescence intensity (a.u.).
In the case of “TCCACCACCGCCTGCCTCCATCCACCTCCACTGCAACCTCCGGAGTCACCTAGTGCAG”, the binding signal is reported as 3670 fluorescence intensity (a.u.).
For “TCCTTCTTCCTTGGCCTCTTCCTAATGACAAGCCCTTGCGCGGAGTCACCTAGTGCAG”, the binding signal was 3610 fluorescence intensity (a.u.).
“TCCAAATAGCACGTACGCATGCATGCGTCCATGCCATCTCCGGAGTCACCTAGTGCAG” was tested, and the binding signal was 3270 fluorescence intensity (a.u.).
With “CTTCAAGAAGGTTACGCTGACAGAACGGCGACAACGTCCGCGGAGTCACCTAGTGCAG” the binding signal was 3220 fluorescence intensity (a.u.).
In the case of “CCGAGTGACGATGCAGCTGAGTCGGAGCGCAGCACGACTTCGGAGTCACCTAGTGCAG”, the binding signal is reported as 4290 fluorescence intensity (a.u.).
In the case of “GAGAGAATCTTGGAACGATTAGTAGTACATAAAGTAGAATCGGAGTCACCTAGTGCAG”, the binding signal is reported as 3650 fluorescence intensity (a.u.).
“TCCAAGCCGTCCACTCCCCTCCGATCCAACGGTCCAAACCCGGAGTCACCTAGTGCAG” was tested, and the binding signal was 21800 fluorescence intensity (a.u.).
With “ATACAGTAAATATTTGCTAATGACGGATTAATTAGGCTTACGGAGTCACCTAGTGCAG” the binding signal was 3790 fluorescence intensity (a.u.).
“GACCCAAATGTCATAGAGACACGACGGTTCACATGTCATACGGAGTCACCTAGTGCAG” was tested, and the binding signal was 3900 fluorescence intensity (a.u.).
For “CGCTCGACTTCTCTTCTCTCATACACGTGTCATTAAATTTCGGAGTCACCTAGTGCAG”, the binding signal was 8480 fluorescence intensity (a.u.).
For “AGCATTTCCATCCACCACACGCGTACGTCCCCGTCACGCGCGGAGTCACCTAGTGCAG”, the binding signal was 7440 fluorescence intensity (a.u.).
With “GCAATTCACTCCAGTTCACTTTGCCAGCTTGTCTCTCTGACGGAGTCACCTAGTGCAG” the binding signal was 3520 fluorescence intensity (a.u.).
“TGCTTCTGATACTCACGTATATTTCATACACACGTGAATGCGGAGTCACCTAGTGCAG” was tested, and the binding signal was 3210 fluorescence intensity (a.u.).
In the case of “GCCACGGTCTCGTTGTGATGTTGTGATATTAGGTTCACTGCGGAGTCACCTAGTGCAG”, the binding signal is reported as 46600 fluorescence intensity (a.u.).
In the case of “AACCGGGACTAAAGATCGTACCTTTAGTTACGATCTTTAGCGGAGTCACCTAGTGCAG”, the binding signal is reported as 28500 fluorescence intensity (a.u.).
